BoNT-A LC inh2 – inhibitors of Botulinum neurotoxin A light chain protease; multiplex microsphere protease substrate cleavage, flow cytometry; inhibition, % at 10 µM; 0.17% of 360,000 active; further: plate controls were buffer without enzyme for full effect and enzyme alone for no effect
Anthrax LF inh2 – inhibitors of Bacillus anthracis lethal factor protease; P15917; multiplex microsphere protease cleavage assay, LF; inhibition, % at 10 µM; 0.12% of 360,000 active; AID 588501; further: plate controls were buffer without enzyme for full effect and enzyme alone for no effect
Autofluor counter – flagged as autofluorescent in microsphere protease counterscreen; compound autofluorescence counterscreen, microsphere flow cytometry; active compounds read high; fluorescence intensity (concentration not given with the values); 3.1% of 360,000 active; in the data active means fluorescence intensity above about 16000; inconclusive means no clear call, values can overlap the other calls
BoNT-F LC inh – blocks Botulinum neurotoxin F light chain protease. inhibition, % at 10 µM. Multiplex microsphere protease cleavage assay, flow cytometry. 0.22% of 360,000 active; in the data active means inhibition above about 35%, passing the limit was not always enough; inconclusive means no clear call, values can overlap the other calls; further: plate controls were buffer without enzyme for full effect and enzyme alone for no effect
PriA SSB inh – K. pneumoniae PriA-SSBct interaction inhibition. 0.6% of 430,000 active. inhibition, % at 33 µM. AlphaScreen SSBct-PriA binding, biotinylated peptide. AID 1272365; in the data active means inhibition mostly above about 37%, no sharp cut-off; inactive means mostly below about 20%;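 further: plate controls were negative control peptide for no effect and reference peptide for full effect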
The depositor's hits bear a star; ? = inconclusive; . = no result given. Compounds with a hit are over-represented: about 3.1% of the library has one in this group of screens. Unless noted, no stated cut-off is given here; in the data, active means inhibition above about 30%; inconclusive means no clear call, values can overlap the other calls; inactive means below that.

SMILES	BoNT-A LC inh2	Anthrax LF inh2	Autofluor counter	BoNT-F LC inh	PriA SSB inh
CC(C)(C)c1csc(SCC(=O)Nc2ccc(Cl)cn2)n1	2	-8	18967*	1	-59
O=C(NCCCS(=O)(=O)N1CCN(c2ccccn2)CC1)c1ccco1	.	.	.	.	-11
COc1ccccc1N1CCN(C(c2cc3cc(C)ccc3[nH]c2=O)c2nnnn2C2CCCC2)CC1 (stereo unspecified)	2	0	21854*	3	-6
NCc1nc(-c2ccccn2)n[nH]1	.	.	.	.	116*
COc1cccc(OCC(=O)NCC(c2ccc3c(c2)CCCN3C)N2CCCC2)c1 (stereo unspecified)	.	.	.	.	10
CCOc1ccc(NC(=O)CSc2nc3c(-c4ccc(C)cc4)csc3c(=O)n2CC)cc1	.	.	.	.	-2
O=C(Cc1cccs1)NCc1ccccc1F	-5	0	21726*	-5	-5
CCCN1C=CC(=CC=C(C#N)C#N)C=C1	-4	-14	3712	13	9
COc1ccc(-n2c(-c3ccc(F)cc3)cnc2SCC(=O)NCc2ccco2)cc1	-2	-6	7656	-3	49*
COc1cccc(CNC(=O)C(=O)Nc2ccccc2C#N)c1	.	.	.	.	-7
COC(=O)c1ccc2ccn(CC(=O)NC3CCCCC3)c2c1	-1	-2	4051	?	-5
Cc1c(Cl)cccc1NC(=O)C(=O)NCCN1CCN(c2ccccc2)CC1	.	.	.	.	-14
CN(Cc1ccccc1NCC(=O)Nc1ccccc1C#N)C1CCCCC1	0	-4	3270	2	-13
COc1cccc(C2NC(=O)NC(O)(C(F)(F)F)C2C(=O)c2cccnc2)c1OC (stereo unspecified)	1	1	22761*	0	-6
CC1(C(=O)O)CCC(C(=O)Nc2ccc3ccccc3c2)C1(C)C (stereo unspecified)	1	2	22940*	0	-5
O=C1[C@H]2[C@@H](C(=O)N1c1cc(Cl)cc(Cl)c1)[C@]1(C(=O)Nc3ccccc31)N1CCC[C@@H]21	0	-2	20946*	-1	6
Cc1ccc(NC(=O)Cc2csc(Nc3ccc(S(C)(=O)=O)cc3)n2)cc1F	.	.	.	.	-16
O=C(N/N=C\c1cccs1)c1ccc2c(c1)OCO2	.	.	.	.	-5
Nn1c(SCC(=O)Nc2ccc3c(c2)OCO3)nnc1-c1ccccc1	45*	-36	3160	57*	3
COc1cc([N+](=O)[O-])cc(CN2CCCCC2)c1O	?	-4	16919*	-4	-14
CC(C)CS(=O)(=O)C1CCN(C(=O)c2ccccc2C(=O)c2ccc(F)cc2)CC1	.	.	.	.	-1
O=c1[nH]c(Nc2ccc(F)cc2)cc2ccccc12	?	-2	23479*	-2	-6
CC(O)c1cc2c(cc1NC(=O)c1cnn3c1NC(c1ccco1)CC3C(F)(F)F)OCO2 (stereo unspecified)	2	-1	4827	20	-11
COc1ccc(C(=O)N2CCN(Cc3cc(OC)ccc3OC)CC2)cc1	0	-1	4285	?	-3
COc1ccccc1-c1nnc2ccc(OCCNC(=O)c3ccccc3Cl)nn12	.	.	.	.	-9
SMILES	BoNT-A LC inh2	Anthrax LF inh2	Autofluor counter	BoNT-F LC inh	PriA SSB inh
CCN(CC)CCOc1ccc2nc(N(C)C)sc2c1	0	4	3582	-8	-10
COC(=O)CSc1cc(C)nc(SC)n1	-2	3	20467*	-2	-12
CN(CC(=O)N1CCCc2c1c(=O)oc1ccc(O)cc21)Cc1ccccc1	-4	0	20887*	-5	-13
COC(=O)c1ccc(C(=O)NCC[C@H](O)c2ccsc2)cc1	.	.	.	.	-6
Cc1noc(C)c1COC(=O)CCOc1ccccc1	-2	-1	17725*	-4	-14
CCC1(C)Cc2c(sc3nnn(Cc4ccccc4Cl)c(=O)c23)CO1 (stereo unspecified)	0	4	20244*	-3	-32
CCC(Oc1ccccc1)C(=O)Nc1ccc(S(=O)(=O)NCC2CCCO2)cc1 (stereo unspecified)	1	-4	20336*	1	4
CCc1cc(C(=O)OC)c(NC(=O)CC2NCCNC2=O)s1 (stereo unspecified)	?	0	21532*	0	-27
O=C1C2=C(Nc3ccccc3SC2c2ccco2)c2ccccc21 (stereo unspecified)	0	-3	2348	-10	48*
CCOC(=O)C1=C(CC)OC(N)=C(C#N)C1c1ccc(OC)c(C)c1OC (stereo unspecified)	-2	-1	2513	-12	-7
CCn1c(CC2CCCN(C(=O)C3CC(=O)N(c4ccccc4)C3)C2)n[nH]c1=O (stereo unspecified)	.	.	.	.	10
O=C(Cc1ccsc1)Nc1ccc2c(c1)C(=O)Nc1ccccc1O2	.	.	.	.	-22
Cn1ncc(Br)c1C(=O)NC1C2CC3CC(C2)CC1C3 (stereo unspecified)	0	2	2545	0	-24
CC(=O)Nc1ccc(S(=O)(=O)N2CCC(c3nc4ccc(C)cc4[nH]3)CC2)cc1	-1	-2	24362*	-4	-10
CC(=O)CSc1nc2ccc(Nc3nc(N4CCOCC4)nc(N4CCOCC4)n3)cc2s1	0	0	16232*	2	-5
CC(=O)N1CCc2cc(S(=O)(=O)NCCn3nc(-c4ccc(F)cc4)ccc3=O)ccc21	.	.	.	.	-7
COc1cccc(CSc2nnc(C(F)(F)F)n2Cc2ccc(F)cc2)c1	3	-1	22093*	5	-51
O=C(CCNc1ccc(F)cc1)c1cccc([N+](=O)[O-])c1	?	-2	20472*	-2	27
CCn1cc(C(=O)C(F)(F)F)c2ccccc21	1	0	22281*	2	-5
O=c1[nH]c(CN2CCN(c3ccc([N+](=O)[O-])cc3)CC2)nc2ccsc12	0	-2	2161	-10	1
Cc1c(C(N)=O)sc2ncn(CC(=O)N3CCC(C)CC3)c(=O)c12	1	-6	22473*	1	-16
CON=Cc1ccc(N2CCN(C(=O)c3ccc(F)cc3)CC2)c([N+](=O)[O-])c1	.	.	.	.	-10
CCN(CC)c1ccc(/C=C2\C(=O)N(c3nnc(C)c(=O)[nH]3)N=C2C)cc1	-2	-6	4480	-11	78*
O=C1NCCCCC1Nc1ccc(N2C(=O)C3C4C=CC(C4)C3C2=O)cc1[N+](=O)[O-] (stereo unspecified)	.	.	.	.	-10
CCC(C(=O)Nc1ccc(C(C)C)cc1)n1cccc(-c2nc(-c3cnccn3)no2)c1=O (stereo unspecified)	.	.	.	.	-5
CC(C)[C@H](NC(=O)Nc1ccc2c(c1)OCCO2)C(=O)O	-1	-2	20779*	1	-20
CCOc1cc(NC(=O)C(C)(C)C)c(OCC)cc1NC(=O)c1ccccc1	.	.	.	.	8
Cc1ccc(S(=O)(=O)Cc2ccc(C(=O)NCc3ccc4c(c3)OCO4)o2)cc1	?	-2	22168*	2	-8
Cn1nc([N+](=O)[O-])c(C(C#N)c2nc3ccccc3s2)c(Cl)c1=O (stereo unspecified)	.	.	.	.	92*

Bioassay records from PubChem BioAssay.
